# Residue numbers refer to the chain shown, from its start.
# How the values were obtained:
# Assay in all cases: yeast three-hybrid, YBZ-1, SC-Leu-His + 0.5 mM 3-AT, 4 days
# Details in all cases: tags: N-Gal4 AD-HA kept; label: inside an RPR1-promoter hybrid RNA with tandem MS2 sites; ssRNA
# [1] = molecular target: PUM1 PUF domain R1-RYL (Homo sapiens, UniProt Q14671 828-1176, S863R;R864Y;Q867L)
# Summary of the method: (§1)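 Matching RNA elements and Pumilio-1 PUF domain libraries, randomized at the three base-contacting residues of every repeat, were co-expressed from a centromeric plasmid in strain YBZ-1 (LexA–MS2 coat fusion, HIS3 reporter). The repeat regions were PCR-amplified and Illumina-sequenced from cells grown four days on SC-Leu (input) or SC-Leu-His + 0.5 mM 3-AT (selection). The interaction score is the log change in variant frequency from input to selection. It is computed in log2, with a pseudocount of 1 for absent variants.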
# [2] = molecular target: PUM1 PUF domain R5-SFS (Homo sapiens, UniProt Q14671 828-1176, C1007S;R1008F;Q1011S)
# Summary of the method: as §1
# [3] = molecular target: PUM1 PUF domain R7-KYK (Homo sapiens, UniProt Q14671 828-1176, S1079K;N1080Y;E1083K)
# Chain of PUM1 PUF domain R7-KYK (Q14671 828-1176 S1079K/N1080Y/E1083K): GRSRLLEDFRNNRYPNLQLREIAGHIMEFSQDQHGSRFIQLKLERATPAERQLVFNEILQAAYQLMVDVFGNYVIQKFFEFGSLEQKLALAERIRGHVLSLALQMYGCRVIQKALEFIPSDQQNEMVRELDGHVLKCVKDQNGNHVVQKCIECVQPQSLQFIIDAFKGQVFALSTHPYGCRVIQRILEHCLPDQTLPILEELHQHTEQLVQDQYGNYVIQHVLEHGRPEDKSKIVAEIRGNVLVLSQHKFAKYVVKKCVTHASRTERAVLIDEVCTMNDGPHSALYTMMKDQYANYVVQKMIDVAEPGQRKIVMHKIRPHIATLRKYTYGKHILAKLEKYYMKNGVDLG
# Summary of the method: as §1
# [4] = molecular target: PUM1 PUF domain R8-RWR (Homo sapiens, UniProt Q14671 828-1176, N1122R;Y1123W;Q1126R)
# Summary of the method: as §1
# [5] = molecular target: PUM1 PUF domain R4-PHM (Homo sapiens, UniProt Q14671 828-1176, N971P;Q975M)
# Summary of the method: as §1
# [6] = molecular target: T1, PUM1 PUF domain R6-RYA (Homo sapiens, UniProt Q14671 828-1176, N1043R;Q1047A)
# T1 sequence: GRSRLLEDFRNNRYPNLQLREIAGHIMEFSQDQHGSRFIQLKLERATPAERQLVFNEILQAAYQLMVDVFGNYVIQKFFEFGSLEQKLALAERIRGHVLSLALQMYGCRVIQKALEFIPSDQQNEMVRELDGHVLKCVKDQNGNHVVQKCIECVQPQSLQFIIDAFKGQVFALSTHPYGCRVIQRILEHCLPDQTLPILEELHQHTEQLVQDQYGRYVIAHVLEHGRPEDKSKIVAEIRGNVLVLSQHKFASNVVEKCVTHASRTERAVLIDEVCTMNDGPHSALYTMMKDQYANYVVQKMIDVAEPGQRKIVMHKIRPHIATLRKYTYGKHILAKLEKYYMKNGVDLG
# Summary of the method: as §1
# [7] = molecular target: PUM1 PUF domain R5-LFQ (Homo sapiens, UniProt Q14671 828-1176, C1007L;R1008F)
# Summary of the method: as §1
# [8] = molecular target: T2, PUM1 PUF domain R6-SYM (Homo sapiens, UniProt Q14671 828-1176, N1043S;Q1047M)
# T2 sequence: T1 sequence with R216S, A220M
# Summary of the method: as §1
# [9] = molecular target: PUM1 PUF domain R4-SRC (Homo sapiens, UniProt Q14671 828-1176, N971S;H972R;Q975C)
# Summary of the method: as §1
# [10] = molecular target: PUM1 PUF domain R5-SAT (Homo sapiens, UniProt Q14671 828-1176, C1007S;R1008A;Q1011T)
# Summary of the method: as §1
sequence,measurement,setting,value
GGCUAGAACUAGUGGAUCCCCCGGCGCCCGGCGGCUCGAGCCCGGGUAAGUGUAAAUCGUCUGCAUGCCGCCGGGCGCCAUGCCUGCAGGUCGACUCUAGAAAACAUG,binding signal,[1],2.26 log2 enrichment (interaction score)
GGCUAGAACUAGUGGAUCCCCCGGCGCCCGGCGGCUCGAGCCCGGGUAAGUGUCAAUAGUCUGCAUGCCGCCGGGCGCCAUGCCUGCAGGUCGACUCUAGAAAACAUG,binding signal,[2],3.78 log2 enrichment (interaction score)
GGCUAGAACUAGUGGAUCCCCCGGCGCCCGGCGGCUCGAGCCCGGGUAAGUAUAAAUAGUCUGCAUGCCGCCGGGCGCCAUGCCUGCAGGUCGACUCUAGAAAACAUG,binding signal,[3],4.11 log2 enrichment (interaction score)
GGCUAGAACUAGUGGAUCCCCCGGCGCCCGGCGGCUCGAGCCCGGGUAAGCGUAAAUAGUCUGCAUGCCGCCGGGCGCCAUGCCUGCAGGUCGACUCUAGAAAACAUG,binding signal,[4],7 log2 enrichment (interaction score)
GGCUAGAACUAGUGGAUCCCCCGGCGCCCGGCGGCUCGAGCCCGGGUAAGUGUAAAUAGUCUGCAUGCCGCCGGGCGCCAUGCCUGCAGGUCGACUCUAGAAAACAUG,binding signal,[5],4.14 log2 enrichment (interaction score)
same,binding signal,[6],3.02 log2 enrichment (interaction score)
same,binding signal,[7],2.45 log2 enrichment (interaction score)
same,binding signal,[3],2.18 log2 enrichment (interaction score)
same,binding signal,[8],2.79 log2 enrichment (interaction score)
same,binding signal,[9],4.65 log2 enrichment (interaction score)
same,binding signal,[4],6.58 log2 enrichment (interaction score)
GGCUAGAACUAGUGGAUCCCCCGGCGCCCGGCGGCUCGAGCCCGGGUAAGUGUAUAUAGUCUGCAUGCCGCCGGGCGCCAUGCCUGCAGGUCGACUCUAGAAAACAUG,binding signal,[5],5.12 log2 enrichment (interaction score)
GGCUAGAACUAGUGGAUCCCCCGGCGCCCGGCGGCUCGAGCCCGGGUAAGUGUAAAUUGUCUGCAUGCCGCCGGGCGCCAUGCCUGCAGGUCGACUCUAGAAAACAUG,binding signal,[1],2.71 log2 enrichment (interaction score)
GGCUAGAACUAGUGGAUCCCCCGGCGCCCGGCGGCUCGAGCCCGGGUAAGUGUGAAUAGUCUGCAUGCCGCCGGGCGCCAUGCCUGCAGGUCGACUCUAGAAAACAUG,binding signal,[10],2.75 log2 enrichment (interaction score)
GGCUAGAACUAGUGGAUCCCCCGGCGCCCGGCGGCUCGAGCCCGGGUAAGUCUAAAUAGUCUGCAUGCCGCCGGGCGCCAUGCCUGCAGGUCGACUCUAGAAAACAUG,binding signal,[3],5.83 log2 enrichment (interaction score)

# From paper PMC8384837, “Expanding the binding specificity for RNA recognition by a PUF domain”
